Results filed as inconclusive are left out. The source made the active and inactive calls. Rule for the calls: active = hit-call score of the fitted dose curve at least 0.9, where 1 is the maximum; inconclusive = response in the unintended direction; inactive = score below 0.9.

As usually defined, the AC50 is the concentration giving half of the maximal activity seen.

This assay in a line: ACEA_ER_AUC_viability: ACEA Biosciences xCELLigence Real-Time Cell Analysis on Estrogen Receptor Agonism for Viability (AID 2283782).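 Note: hit means loss of impedance signal meaning reduced cell growth or viability.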 The method, boiled down: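 Continuous-exposure impedance cell analysis uses T-47D cells in charcoal-stripped serum, eight 1:4 dilutions topping at 100 uM final, biological duplicate. Area under the growth curve at 80 h is fitted against DMSO baseline.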
Turning to `CCCCCCCCCCC=CC#N`, the AC50 was 50 µM (active). As for `Cc1cc(C)c(C)c(C)c1`, the molecule was called inactive. The same measure, in the same setting: in the case of `CC(=O)OCC(C)OC(C)=O` (configuration not stated) it was “inactive”. As to `Nc1ccc(Cl)cc1Cl`, the AC50 is 29.2 µM (active). With `CC(=O)Oc1ccc(C)cc1`, the call was inactive. As to `C=C[C@](C)(O)CC[C@@H]1[C@@]2(C)CCCC(C)(C)[C@@H]2CC[C@@]1(C)O`, the AC50 is 37.6 µM (active). `CC(C)=CCCC(C)C=O` (configuration not stated): the AC50 was 11.9 µM (active). As for `FC(F)(F)C(=NOCC1OCCO1)c1ccc(Cl)cc1`, the AC50 is 74.9 µM (active). With `Cc1cc(C)c(C)c(O)c1`, the molecule was called inactive.

Take `OCCc1ccncc1`: the molecule was called inactive. In the case of `CCCOC(=O)CCCCC(=O)OCCC`, the AC50 is 50 µM (active).

As for `CC(C)=CC1CC(C)CCO1` (configuration not stated), the molecule was called inactive. Regarding `CCCCCCOC(=O)C(C)CC` (configuration not stated), the AC50 is 66.7 µM (active).

As for `CCCCCCCCCCCCCCCC[N+](C)(C)CC`, the AC50 is 12.3 µM (active). On to `NC(CO)(CO)CO`, for which the molecule was called inactive.

On to `CCC(C)(C)C1CCCCC1OC(C)=O` (configuration not stated), for which the result was inactive. Consider `CC(=O)c1ccc2c(c1)CCCC2`, for which the AC50 is 31.7 µM (active).

For `CCCC(=O)OCc1ccccc1`, the result was inactive. For the molecule `O=S(=O)(O)c1ccc2cc(O)c(S(=O)(=O)O)cc2c1`, the AC50 is 50 µM (active). Regarding `CC(C)C1=CC2=CC[C@@H]3[C@](C)(CCC[C@@]3(C)C(=O)O)[C@H]2CC1`, the molecule was called inactive. Regarding `O=c1n(CCO)c(=O)n(CCO)c(=O)n1CCO`, the molecule was classed as inactive. `CC(C)c1ccc(C=O)cc1`: the molecule was classed as inactive. In the case of `O=C1CCCC1`, the molecule was called inactive. Consider `O=CC1CC1`, for which the AC50 was 65 µM (active).

On to `CC(C)c1ccc(C#N)cc1`, for which the AC50 was 50 µM (active). As for `CCCCCCCCCCc1ccccc1`, the AC50 was 26.2 µM (active). Consider `O=C1C=CC(=O)O1`, for which the result was inactive.

The record behind these values is PubChem BioAssay (EPA / NIEHS).
